The panel holds about 79,000 compounds, 15% with a hit somewhere; the sample as a whole holds those more often. Values without a mark were called inactive. Calls of active or inactive are those of the source. Rule as the data show it: active = growth inhibition above about 70%; inactive = the rest.

Experiment [1] can be described thus: NCI Yeast Anticancer Drug Screen. Data for the rad50 strain (AID 155).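 Also: 0% = growth of vehicle-only cultures of the same strain.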 The following applies: S. cerevisiae rad50 strain growth inhibition, active compounds read high. Put shortly: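 Inhibition values express reduced yeast growth in compound-treated cultures relative to vehicle-treated controls.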
The nature of experiment [2]: NCI Yeast Anticancer Drug Screen. Data for the mec2-1 strain (AID 157). Particulars: S. cerevisiae mec2-1 strain, active compounds read high. Put shortly: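 Mutant yeast (mec2-1) grown with compound; growth inhibition relative to vehicle control reported.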
The nature of experiment [3]: NCI Yeast Anticancer Drug Screen. Data for the sgs1 mgt1 strain (AID 161).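 Also: 0% = growth of cultures given vehicle only.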 Particulars: S. cerevisiae sgs1 mgt1 strain, active compounds read high. Put shortly:
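Percent growth inhibition was derived by comparing compound-exposed mutant yeast with vehicle-exposed cultures. The strain carries alterations in DNA damage repair.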

Experiment [4] is described as follows: NCI Yeast Anticancer Drug Screen. Data for the cln2 rad14 strain (AID 165).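 Also: 0% = growth equal to vehicle treated cultures.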 The following applies: S. cerevisiae cln2 rad14 strain, active compounds read high. Put shortly: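 Readout is yeast growth inhibition versus vehicle-treated controls, using a strain with cln2 and rad14 alterations exposed to compound.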
Experiment [5] is described as follows: NCI Yeast Anticancer Drug Screen. Data for the bub3 strain (AID 167). The following applies: S. cerevisiae bub3 mutant strain, active compounds read high. Put shortly: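 Steps: expose the mutant yeast strain to compound; grow alongside vehicle-treated cultures; measure growth; express inhibition against the vehicle cultures.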
A short description of experiment [6]: NCI Yeast Anticancer Drug Screen. Data for the mlh1 rad18 strain (AID 175). The following applies: S. cerevisiae mlh1 rad18 strain growth inhibition, active compounds read high. Put shortly: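 Genetically defined yeast (DNA repair-deficient) exposed to compounds; growth inhibition determined relative to vehicle.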
Setting [7] is: at 5.0 µM (retest, dose inferred, filed as 0.5).
[8] abbreviates: at 50.0 µM (retest, dose inferred, filed as 5.0).

In the case of `O=C(O)c1ccc(NCc2c(O)ccc3ccccc23)cc1`, the growth inhibition in experiment [1] (setting [7]) is 5%; in experiment [1] (setting [8]) it was 26%; in experiment [1] (at 50.0 µM) it was 4%; in experiment [2] (setting [7]) it was 9%; in experiment [2] (setting [8]) it was 29%; in experiment [2] (at 50.0 µM) it was 17.4%. The growth inhibition in experiment [3] (setting [7]) is 11%; in experiment [3] (setting [8]) it was 15%; in experiment [3] (at 50.0 µM), 45.2%; in experiment [4] (setting [7]), -3%; in experiment [4] (setting [8]) it was 15%; in experiment [4] (at 50.0 µM), -13.9%. The growth inhibition was 4% in experiment [5] (setting [7]); 28% in experiment [5] (setting [8]); 48.1% in experiment [5] (at 50.0 µM); 9% in experiment [6] (setting [7]); 26% in experiment [6] (setting [8]); 19.1% in experiment [6] (at 50.0 µM).
Consider `CC1=CC(C2/C(=N/O)C=C(C)CC2(C)C)C(O)C(C)(C)C1` (configuration not stated), for which the growth inhibition was 7% in experiment [1] (setting [7]); 95% (active) in experiment [1] (setting [8]); 99.2% (active) in experiment [1] (at 50.0 µM); -18% in experiment [2] (setting [7]); 99% (active) in experiment [2] (setting [8]); 98.2% (active) in experiment [2] (at 50.0 µM). In addition, the growth inhibition was -4% in experiment [3] (setting [7]); 96% (active) in experiment [3] (setting [8]); 98.8% (active) in experiment [3] (at 50.0 µM); -1% in experiment [4] (setting [7]); 97% (active) in experiment [4] (setting [8]); 97.8% (active) in experiment [4] (at 50.0 µM). Moreover, the growth inhibition in experiment [5] (setting [7]) was -23%; in experiment [5] (setting [8]), 92% (active); in experiment [5] (at 50.0 µM) it was 98.2% (active); in experiment [6] (setting [7]), -3%; in experiment [6] (setting [8]), 98% (active); in experiment [6] (at 50.0 µM), 98.7% (active).
As for `O=C1c2cc(Br)cc(Br)c2NCCC1(Br)Br`, the growth inhibition in experiment [1] (setting [7]) is 99% (active); in experiment [1] (setting [8]), 98% (active); in experiment [1] (at 50.0 µM), 97.7% (active); in experiment [2] (setting [7]), 98% (active); in experiment [2] (setting [8]), 100% (active); in experiment [2] (at 50.0 µM), 99.1% (active). Besides, the growth inhibition in experiment [3] (setting [7]) was 100% (active); in experiment [3] (setting [8]), 99% (active); in experiment [3] (at 50.0 µM), 97.8% (active); in experiment [4] (setting [7]), 99% (active); in experiment [4] (setting [8]), 98% (active); in experiment [4] (at 50.0 µM), 98% (active). The growth inhibition in experiment [5] (setting [7]) is 99% (active); in experiment [5] (setting [8]), 98% (active); in experiment [5] (at 50.0 µM), 97.5% (active); in experiment [6] (setting [7]) it was 100% (active); in experiment [6] (setting [8]) it was 98% (active); in experiment [6] (at 50.0 µM), 98.5% (active).
For `O=C1OC(C2OC(=O)C(=O)C2C(=O)c2ccc(Cl)cc2)C(C(=O)c2ccc(Cl)cc2)C1=O` (configuration not stated), the growth inhibition in experiment [1] (setting [7]) is -3%; in experiment [1] (setting [8]), 63%; in experiment [1] (at 50.0 µM), 82.9% (active); in experiment [2] (setting [7]), -3%; in experiment [2] (setting [8]), 37%; in experiment [2] (at 50.0 µM) it was 11.8%. Further, the growth inhibition was 1% in experiment [3] (setting [7]); 64% in experiment [3] (setting [8]); 30.5% in experiment [3] (at 50.0 µM); -4% in experiment [4] (setting [7]); 31% in experiment [4] (setting [8]); 29.6% in experiment [4] (at 50.0 µM). Besides, the growth inhibition is 9% in experiment [5] (setting [7]); 43% in experiment [5] (setting [8]); 43% in experiment [5] (at 50.0 µM); -5% in experiment [6] (setting [7]); 85% (active) in experiment [6] (setting [8]); 76.7% (active) in experiment [6] (at 50.0 µM).
With `COc1ccc(-c2c(C#N)cc(OC)c(OC)c2OC)c(C=O)c1`, the growth inhibition was 2% in experiment [1] (setting [7]); 24% in experiment [1] (setting [8]); 43.4% in experiment [1] (at 50.0 µM); -5% in experiment [2] (setting [7]); 29% in experiment [2] (setting [8]); 31.8% in experiment [2] (at 50.0 µM). Moreover, the growth inhibition in experiment [3] (setting [7]) was -19%; in experiment [3] (setting [8]), 62%; in experiment [3] (at 50.0 µM) it was 40.9%; in experiment [4] (setting [7]), 0%; in experiment [4] (setting [8]), 11%; in experiment [4] (at 50.0 µM), 80.2% (active). The growth inhibition was -3% in experiment [5] (setting [7]); 26% in experiment [5] (setting [8]); 75% (active) in experiment [5] (at 50.0 µM); 11% in experiment [6] (setting [7]); 57% in experiment [6] (setting [8]); 76.3% (active) in experiment [6] (at 50.0 µM).
For `CCCCCCCCCCCC[n+]1cc2ccccc2cc1C`, the growth inhibition is 98% (active) in experiment [1] (setting [7]); 98% (active) in experiment [1] (setting [8]); 91.7% (active) in experiment [1] (at 50.0 µM); 99% (active) in experiment [2] (setting [7]); 99% (active) in experiment [2] (setting [8]); 90.8% (active) in experiment [2] (at 50.0 µM). Besides, the growth inhibition is 98% (active) in experiment [3] (setting [7]); 99% (active) in experiment [3] (setting [8]); 88.5% (active) in experiment [3] (at 50.0 µM); 97% (active) in experiment [4] (setting [7]); 99% (active) in experiment [4] (setting [8]); 86.7% (active) in experiment [4] (at 50.0 µM). The growth inhibition was 99% (active) in experiment [5] (setting [7]); 99% (active) in experiment [5] (setting [8]); 93.2% (active) in experiment [5] (at 50.0 µM); 97% (active) in experiment [6] (setting [7]); 98% (active) in experiment [6] (setting [8]); 90.8% (active) in experiment [6] (at 50.0 µM).
Consider `C/C(=N\NC(=S)N1CCN(C2CCCCC2)CC1)c1ccccn1`, for which the growth inhibition was -3% in experiment [1] (setting [7]); 64% in experiment [1] (setting [8]); 99% (active) in experiment [1] (at 50.0 µM); -14% in experiment [2] (setting [7]); 76% (active) in experiment [2] (setting [8]); 98.7% (active) in experiment [2] (at 50.0 µM). Moreover, the growth inhibition in experiment [3] (setting [7]) is -4%; in experiment [3] (setting [8]), 98% (active); in experiment [3] (at 50.0 µM), 98.5% (active); in experiment [4] (setting [7]), 12%; in experiment [4] (setting [8]), 59%; in experiment [4] (at 50.0 µM), 97.1% (active). For the same compound, the growth inhibition is -16% in experiment [5] (setting [7]); 51% in experiment [5] (setting [8]); 96.6% (active) in experiment [5] (at 50.0 µM); 15% in experiment [6] (setting [7]); 85% (active) in experiment [6] (setting [8]); 95.7% (active) in experiment [6] (at 50.0 µM).
As to `CSC(=S)CC(O)[C@@H]1CC2c3ccccc3C1c1ccccc12` (some centres not stated), the growth inhibition in experiment [1] (setting [7]) is -5%; in experiment [1] (setting [8]) it was 94% (active); in experiment [1] (at 50.0 µM), 76.7% (active); in experiment [2] (setting [7]) it was 1%; in experiment [2] (setting [8]), 93% (active); in experiment [2] (at 50.0 µM), 84.3% (active). Also, the growth inhibition in experiment [3] (setting [7]) is 1%; in experiment [3] (setting [8]) it was 93% (active); in experiment [3] (at 50.0 µM), 65.7%; in experiment [4] (setting [7]), 2%; in experiment [4] (setting [8]), 92% (active); in experiment [4] (at 50.0 µM) it was 79.7% (active). The growth inhibition in experiment [5] (setting [7]) is 17%; in experiment [5] (setting [8]), 93% (active); in experiment [5] (at 50.0 µM), 77% (active); in experiment [6] (setting [7]), 5%; in experiment [6] (setting [8]) it was 93% (active); in experiment [6] (at 50.0 µM), 71.5% (active).
Turning to `O=C(O)CN(CC(=O)O)C1CCCCC1N1CC(=O)OC(=O)C1` (configuration not stated), the growth inhibition in experiment [1] (setting [7]) is 35%; in experiment [1] (setting [8]), 35%; in experiment [1] (at 50.0 µM), 74.3% (active); in experiment [2] (setting [7]), 17%; in experiment [2] (setting [8]), 17%; in experiment [2] (at 50.0 µM), 81.1% (active). The growth inhibition is 26% in experiment [3] (setting [7]); 26% in experiment [3] (setting [8]); 75% (active) in experiment [3] (at 50.0 µM); 3% in experiment [4] (setting [7]); 3% in experiment [4] (setting [8]); 64.3% in experiment [4] (at 50.0 µM). In addition, the growth inhibition in experiment [5] (setting [7]) is -7%; in experiment [5] (setting [8]) it was -7%; in experiment [5] (at 50.0 µM) it was 80.3% (active); in experiment [6] (setting [7]), 25%; in experiment [6] (setting [8]) it was 25%; in experiment [6] (at 50.0 µM), 76% (active).

These data come from PubChem BioAssay (NCI).
